Data from PubChem BioAssay (NCATS).
Records with an inconclusive call do not appear. A call without a number means that no potency is given here. Activity calls are given as the source filed them. Calls follow the shape of the dose curve; as a rule, active = well fitted inhibition curve with a large enough effect; inconclusive = small, poorly fitted or top-dose-only effect; inactive = flat fitted curve, though single readings scatter.

Test system: MCC-26
Assay: qHTS assay to identify novel small-molecules to repurpose for Merkel cell carcinoma treatment (AID 1296009); also: nearly all actives have a fitted effect of over 60% in size
Conditions: MCC and control cell lines, CellTiter-Glo viability, 72 h; series mostly up to 46 µM
Source text: MCC is a rare and aggressive neuroendocrine skin cancer with limited treatment options. Approximately 80% of MCCs have the Merkel cell polyomavirus (MCPyV) DNA integrated into the host genome (virus-positive: VP-MCC) and viral oncogenes drive oncogenesis. The remaining MCCs are virus-negative (VN-MCC) and are caused by UV mutagenesis. To identify novel treatments for VP-MCC and/or VN-MCC we screened three VP-MCC cell lines (WAGA, MKL-1, MKL-2), three VN-MCC cell lines (MCC-13, MCC-26, UISO), and four immortalized, non-transformed control cell lines (HaCaT, HEK293T, CRL7250, NIH-3T3) against ~2,400 compounds in the NCGC Pharmaceutical Collection (NPC) and ~1,900 compounds in the Mechanism Interrogation PlatE (MiPE). Using cell viability as a readout (CellTiter-Glo assay) we found both overlapping and distinct drugs that can be repurposed for the treatment of VP-MCC and VN-MCC.
A high-throughput screen was conducted in 1536-well white flat bottom plates (Corning) on a Kalypsys robotic system. Cell lines WAGA, MKL-1, MKL-2, MCC-13, MCC-26, UISO, HaCaT, HEK293T, CRL7250, and NIH-3T3 were screened against 2 small molecule annotated drug libraries NPC and MIPE in dose response (8 and 11 pt. respectively) measuring cell viability after 72 hours of incubation. […] A 1,536 pintool (Kalypsys) was used to transfer 23 nL of compound in DMSO to the 1,536-well assay plates. After 72 hr incubation at 37 degree celsius, 2.5 uL of CellTiter-Glo (Promega) was dispensed into each well using a BiorapTR. Plates were incubated at room temperature for 10 min, transferred to a ViewLux (PerkinElmer) and the luminescence was recorded using an exposure time of 2 seconds. Relative luminescence units (RLUs) were normalized to in-plate controls (no cells as a positive (cytotoxicity) control, DMSO as negative control) and the normalized data was processed using NCATS in-house software.

Row | Structure (SMILES) | Potency
1 | C[C@]12C/C(=C/O)C(=O)C[C@@H]1CC[C@@H]1[C@@H]2CC[C@@]2(C)[C@H]1CC[C@]2(C)O | inactive
2 | NCC(O)c1ccc(O)cc1 (stereo not given) | inactive
3 | Oc1ccccc1-c1ccccc1 | inactive
4 | O=[N+]([O-])c1cc([As](=O)(O)O)ccc1O | inactive
5 | CC1OC(C)OC(C)O1 (stereo not given) | inactive
6 | CCC1(C2=NCCN2)Cc2ccccc2O1 (stereo not given) | inactive
7 | C[C@@H]1[C@@H](CC(C[C@H]2O[C@@H]3O[C@]4(C)CC[C@@H]5[C@H](C)CC[C@@H]([C@H]2C)[C@@]35OO4)C[S+](=O)([O-])c2ccc(COC(=O)N(C)C)cc2)O[C@@H]2O[C@]3(C)CC[C@H]4[C@H](C)CC[C@@H]1[C@@]24OO3 (stereo not given in full) | inactive
8 | CC(CCc1ccccc1)NC(C)C(O)c1ccc(O)cc1 (stereo not given) | inactive
9 | Cc1cc(SCc2sc(-c3ccc(C(F)(F)F)c(F)c3)nc2C)ccc1OCC(=O)O | inactive
10 | O=C1NCN(c2ccccc2)C12CCN(CC1COc3ccccc3O1)CC2 (stereo not given) | inactive
11 | NCCc1cc(O)c(O)cc1O | inactive
12 | CC(C)=CC1C(C(=O)OCc2cccc(Oc3ccccc3)c2)C1(C)C (stereo not given) | inactive
13 | CN(C)CCN(C)CCc1ccc(Cl)c(Cl)c1 | inactive
14 | CCC(COC(=O)c1cc(OC)c(OC)c(OC)c1)(c1ccccc1)N(C)C (stereo not given) | inactive
15 | C#CCOC(C(=O)OCCN(C)C)(c1ccccc1)c1ccccc1 | inactive
16 | CC(C)(N)Cc1ccc(Cl)cc1 | inactive
17 | Cc1cccc(C)c1NC(=O)CN1CCCC1=O | inactive
18 | Cc1ccc2c(c1)C1CN(C)CCC1N2 (stereo not given) | inactive
19 | CCN(CC)C(=O)N[C@@H]1C=C2c3cccc4[nH]cc(c34)C[C@@H]2N(C)C1 | inactive
20 | CCN(C(C)=O)c1cccc(-c2ccnc3c(C#N)cnn23)c1 | inactive

Row | Structure (SMILES) | Potency
21 | O=C1CC[C@@]2(O)[C@H]3Cc4ccc(O)c5c4[C@@]2(CCN3CC2CC2)[C@H]1O5 | inactive
22 | Cc1ccc(-c2nc3ccc(C)cn3c2CC(=O)N(C)C)cc1 | inactive
23 | CC1=C2C[C@@H]3[C@@H](CC=C4C[C@@H](O)CC[C@@]43C)[C@@H]2CC[C@]12O[C@H]1C[C@H](C)CN[C@H]1[C@H]2C | inactive
24 | C[C@]12CCC(=O)C(O)=C1CC[C@@H]1[C@@H]2CC[C@]2(C)C(=O)CC[C@@H]12 | inactive
25 | Oc1ccc(Cl)cc1Cc1ccccc1 | inactive
26 | C=CCN1CC[C@]23c4c5ccc(O)c4O[C@H]2C(=O)CC[C@@]3(O)[C@H]1C5 | inactive
27 | CC(C)(C)NCC(O)c1cc(Cl)c(N)c(Cl)c1 (stereo not given) | inactive
28 | C[C@@H]1[C@@H](C(=O)C[C@H]2O[C@@H]3O[C@]4(C)CC[C@@H]5[C@H](C)CC[C@@H]([C@H]2C)[C@@]35OO4)O[C@@H]2O[C@]3(C)CC[C@H]4[C@H](C)CC[C@@H]1[C@@]24OO3 | inactive
29 | N[C@@H]1C[C@H]1c1ccccc1 | inactive
30 | CC[N+]1(C)CCCC(OC(=O)C(O)(c2ccccc2)c2ccccc2)C1 (stereo not given) | inactive
31 | CCN(CC)CCOC(=O)C(O)(c1ccccc1)c1ccccc1 | inactive
32 | COc1ccc(Cc2nccc3cc(OC)c(OC)cc23)cc1OC | inactive
33 | CN(C)[C@@H]1C(=O)C(C(N)=O)=C(O)[C@@]2(O)C(=O)C3=C(O)c4c(O)cccc4[C@@](C)(O)[C@H]3C[C@@H]12 | inactive
34 | Cc1ccc(S(=O)(=O)N[C@@H](CCCCN)C(=O)CCl)cc1 | inactive
35 | Cn1c(CCCC(=O)O)nc2cc(N(CCCl)CCCl)ccc21 | inactive
36 | C=C1C[C@@H]2[C@H](CC[C@]3(C)C(=O)CC[C@@H]23)[C@@]2(C)C=CC(=O)C=C12 | inactive
37 | CNCC(O)c1ccc(O)cc1 (stereo not given) | inactive
38 | NN=C(N)N | inactive
39 | N[C@@H](Cc1ccc(Oc2cc(I)c(O)c(I)c2)c(I)c1)C(=O)O | inactive
40 | Fc1ccc(C(OCCN2CCN(CCCc3ccccc3)CC2)c2ccc(F)cc2)cc1 | inactive
